Source: PubChem BioAssay
MITF primary: inhibitors of human MITF; AlphaScreen MITF homodimerization, bead proximity signal; AID 1259374; inhibition, % at 2.6 µM; hit rate 0.91% among 650,000; O75030; in the data active = inhibition above about 50%;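 also: 0% = vehicle wells with protein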
GPR151 ag: activates the human receptor GPR151 | Q8TDV0 | AID 1508602 | PathHunter beta-arrestin GPR151 cells, luminescence | hit rate 1% among 650,000 | activation, % at 11.2 µM; in the data active = activation above about 4.9%;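 also: 0% = median of compound wells and 100% = cells with positive control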
Target sequence (Q8TDV0 whole entry, looked up): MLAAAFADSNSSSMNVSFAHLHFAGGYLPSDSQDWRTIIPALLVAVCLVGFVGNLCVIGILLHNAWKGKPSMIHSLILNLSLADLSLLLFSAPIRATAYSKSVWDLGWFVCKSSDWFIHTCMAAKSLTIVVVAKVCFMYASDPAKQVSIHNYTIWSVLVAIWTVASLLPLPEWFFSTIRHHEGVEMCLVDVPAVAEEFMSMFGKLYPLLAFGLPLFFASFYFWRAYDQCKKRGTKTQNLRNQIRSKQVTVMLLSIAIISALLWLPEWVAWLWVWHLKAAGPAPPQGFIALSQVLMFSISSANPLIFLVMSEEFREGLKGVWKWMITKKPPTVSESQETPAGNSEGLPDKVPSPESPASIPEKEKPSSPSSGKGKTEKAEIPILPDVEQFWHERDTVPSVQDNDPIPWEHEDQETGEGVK
FBW7 activator: human FBW7 E3 ligase activation, primary screen; Q969H0; normalized activity (activation), % at 26.1 µM; AlphaScreen FBW7–phospho-cyclin E peptide binding, activator screen; AID 1259310; hit rate 0.13% among 650,000; in the data active = normalized activity above about 1.9%;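 also: purified mutant Fbw7 with reduced substrate affinity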
TEAD-YAP block: TEAD-YAP interaction inhibition | inhibition, % at 9.12 µM | HEK-TIYL cells, TEAD-Gal4/YAP UAS-luciferase luminescence | hit rate 1.4% among 640,000; in the data active = inhibition above about 32%;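 also: 0% = median of test compound wells and 100% = reference inhibitor wells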
GPR151 conf act: human GPR151 activation, confirmation screen. activation, % at 11.2 µM. shares compounds with GPR151 ag. 6,700 tested, under 10 active. GPR151 PathHunter beta-arrestin cells, luminescence, 90 min; % of EA-reagent control over plate median. AID 1508609;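 active = mean percent activation across replicates above the confirmation screen cutoff of 4.91%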
GPR119 counter: activates human GPR119 in a GPR151 counter-screen | GPR119 PathHunter beta-arrestin cells, luminescence, 90 min; 0 = compound-well median, 100 = enzyme-acceptor control | activation, % at 11.2 µM | hit rate 0.3% among 6,700 | shares compounds with GPR151 ag;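 active = mean percent activation in the counterscreen above 29.09%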;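 also: counterscreen on off-target GPR119 to flag nonselective hits from the GPR151 activator screen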
* marks the source's active call; other numbers are inactive results; / = no result shown; ! = not active in a repeat. In the library only some 3.4% were active in any assay of this set; here they are far more common.

SMILES	MITF primary	GPR151 ag	FBW7 activator	TEAD-YAP block	GPR151 conf act	GPR119 counter
O=C(NCSc1ncccn1)c1ccccc1	-10.1	7.6*	-0.1	-4.1	-0.7	-14.9
CCC(C)C(NC(=O)c1ccccc1NC(=O)c1ccccc1)C(=O)N1CCOCC1 (configuration not stated)	5.9	9.8*	-0.1	-6.6	-0.7	-1.9
COc1ccc(/C=N/N=c2\sc3ccccc3n2C)c(OC)c1	4.1	9.2*	0.0	-44.1	-0.1	5.9
OCCNc1nc(Nc2ccc(C(F)(F)F)cc2)nc2c1ncn2-c1ccsc1	-17.9	0.7	0.1	15.4	/	/
COc1ccc(C2=N/C(=C/c3cccc(OC)c3OC)C(=O)O2)cc1Br	7.9	5.0*	0.0	-2.5	-1.4	1.0
O=C(Nc1cccc(OC(=O)c2cc(S(=O)(=O)N3CCCCCC3)ccc2Cl)c1)c1ccccc1	-5.2	0.2	-0.1	-2.9	/	/
Cc1cc(C)cc(-n2cnc3cc(C(=O)NCc4ccc5c(c4)OCO5)ccc32)c1	-15.8	-1.1	0.0	-3.1	/	/
COc1ccc(-c2nnc(SCC(=O)Nc3cccc(Cl)c3C)nc2-c2ccc(OC)cc2)cc1	1.7	5.8*	0.0	8.7	-0.8	-5.9
O=C(N/N=C/c1ccc(Cl)cc1)c1cnccn1	4.8	1.7	0.8	-40.7	/	/
Cc1nn(Cc2ccc(C(=O)NC3CCCC3)o2)c(C)c1[N+](=O)[O-]	-0.2	5.5*	0.0	6.5	-0.9	-15.3
O=[N+]([O-])c1ccc(S(=O)(=O)N2CCN(Cc3ccccc3)CC2)cc1	45.1	0.7	0.1	3.0	/	/
Cc1nc(N2CCCCC2C)c2c(C)c(C(=O)N3CCN(c4ccc(F)cc4)CC3)sc2n1 (configuration not stated)	-2.2	1.9	-0.1	-9.6	/	/
CCC(=O)N1CCN(c2ccc(NC(=O)c3ccco3)cc2)CC1	11.9	5.4*	0.1	-16.7	1.8	14.7
Clc1ccc2c(c1)CCc1cccnc1C2=C1CCNCC1	6.1	7.8*!	-0.2	-16.1	-0.2	11.1
O=C(NC1CCOC1)c1cc(COc2ccc3ncccc3c2)on1 (configuration not stated)	-3.2	5.2*	0.0	19.0	-0.2	-13.3
Cc1ccccc1C1CC(=O)Nc2cc3c(cc21)OCO3 (configuration not stated)	11.3	6.0*	0.2	6.2	0.5	6.5
CCc1ccc(C(=O)COC(=O)CCC(=O)Nc2ccc(OC)cc2)cc1	17.5	6.5*	0.3	6.2	-0.8	-6.2
CC1(C)CC(NCC(=O)OC2CCCCC2)CC(C)(C)N1	24.1	0.4	0.1	-3.3	/	/
O=C1CCCN1CCn1cnc2c(Nc3ccc(N4CCOCC4)cc3)nc(N3CCc4ccccc4C3)nc21	-5.2	12.6*	-0.4	3.1	0.2	-6.0
Cc1cc(C)n(CCCNCC(O)COc2ccc(-c3ccccc3)cc2)n1 (configuration not stated)	34.8	1.5	0.0	5.5	/	/
COc1cccc(OC)c1C(=O)Nc1ccc(Br)cn1	-11.2	15.3*	0.0	-7.1	-0.7	4.0
Cc1cc(C)n(CCNCc2ccc(OCC(O)CN3CCCCC3)cc2)n1 (configuration not stated)	-3.8	1.1	-0.1	6.5	/	/
COCCNC(=S)NNC(=O)c1ccc(Cl)cc1Cl	-11.6	0.2	-0.1	-6.8	/	/
CC12CC3CC(C1)CC(NC(=O)c1ccc(Cl)cc1Cl)(C3)C2	6.2	5.0*	0.0	-9.0	-0.1	-4.9
OCCCNc1ncc(-c2ccc(Cl)cc2)cn1	0.1	5.8*	0.1	-4.5	-0.6	-1.3
SMILES	MITF primary	GPR151 ag	FBW7 activator	TEAD-YAP block	GPR151 conf act	GPR119 counter
OCCC1CN(Cc2ccncc2)CCN1Cc1ccccc1F (configuration not stated)	9.5	6.6*	0.2	4.0	1.4	-5.7
O=C1CC2c3ccccc3C1C1C(=O)N(c3ccccc3)C(=O)C21 (configuration not stated)	-7.4	8.7*	-0.2	-1.7	-0.3	-6.5
COc1ccc2nc(N3CCN(C(=O)CS(=O)(=O)c4ccccc4)CC3)sc2c1	0.1	-1.1	-0.2	-12.2	/	/
COc1cc(SC)ccc1C(=O)Nc1nc2c(s1)C(=O)CC(C)(C)C2	12.9	-1.7	0.6	-22.1	/	/
O=C(NCc1cccc(C(F)(F)F)c1)C1CCN(c2ccc(NC3CCN(Cc4ccccc4)CC3)nn2)CC1	15.1	5.6*	-0.1	38.3*	-0.9	-10.4
CCOCC(=O)Nc1ccc(-c2ccc3nnc(C)n3n2)cc1	7.4	-0.8	0.0	4.4	/	/
COc1ccc(C(=O)NC(c2ccco2)c2cc(Cl)c3cccnc3c2O)cc1 (configuration not stated)	11.5	-1.4	0.0	1.1	/	/
Cc1ccc2nc(SCC(=O)NC(C)(C)C)c(C#N)cc2c1	-2.1	-0.5	0.0	-3.8	/	/
COc1ccc(NC(=O)CCCCCN2C(=O)c3cccc([N+](=O)[O-])c3C2=O)c(OC)c1	14.3	7.9*	0.1	2.7	1.4	12.4
CC(C)(C)C(=O)Nc1cccc2c1C(=O)c1ccccc1C2=O	16.5	0.3	0.0	7.4	/	/
CC1(C)c2ccccc2N(CC(=O)NCc2ccccc2)C12C=Cc1cc([N+](=O)[O-])ccc1O2 (configuration not stated)	3.1	0.0	-0.3	3.3	/	/
COC(=O)c1ccc(N2C(=O)c3ccc(NC(C)=O)cc3C2=O)cc1	3.9	11.1*	0.0	5.0	-1.3	-12.1
Cc1nn(CC(=O)NCc2cccc(Cl)c2)c(=O)c2cc3occc3n12	-3.8	-0.5	0.0	-0.8	/	/
COC(=O)CCC(=O)Nc1ccccc1NC(=O)CCC(=O)OC	4.9	5.0*	-0.1	-0.1	0.3	10.2
COC(=O)c1c(OCc2ccccn2)cc(=O)n2c1CCN(C(=O)c1ccccc1C)CC2	-15.3	-1.0	-0.3	-1.5	/	/
CC1(C(=O)O)CCC(C(=O)Nc2ccc(Nc3ccccc3)cc2)C1(C)C (configuration not stated)	12.1	0.7	-0.1	-1.1	/	/
O=C(c1ccc(CN2C(=O)CCn3nccc32)cc1)N1CCOCC1	1.2	7.2*	-0.2	-1.9	-0.1	-9.1
Oc1ccc(-c2nc(-c3cccc(C(F)(F)F)c3)c(-c3ccccc3)[nH]2)cc1	6.7	5.8*	0.2	11.6	-0.3	-3.9
Cc1ccc(CN2CCN(Cc3nc4ccccc4n3C)CC2CCO)cc1 (configuration not stated)	14.1	18.7*	0.2	-1.7	0.3	1.8
COc1cccc(CNC(=O)c2cc3oc4ccccc4c3n2C)c1	4.8	-0.2	0.0	17.8	/	/
Oc1ccc(CCNc2ccnc(Nc3ccc4ncccc4c3)n2)cc1	-0.9	3.2	-0.1	-4.5	/	/
COc1ccc(-c2nc3ccc(C(=O)NCc4nc5ccccc5[nH]4)cc3s2)cn1	13.4	1.8	0.4	-11.7	/	/
COC(c1ccc2c(c1)CN(C(=O)c1nc3ncccn3n1)CCO2)C1CCCCC1 (configuration not stated)	7.5	9.5*	0.0	-4.0	0.2	11.0
c1ccc(CSC2=NCCS2)cc1	-2.2	0.3	0.0	-19.4	/	/
O=C(Nc1ccccc1NC(=O)c1cc2ccccc2o1)c1ccccn1	-3.2	0.4	-0.1	-3.8	/	/
COc1cc(Nc2nc(SCC(=O)c3ccccc3)nc3ccccc23)cc(OC)c1	-2.9	6.9*	-0.1	3.6	1.3	16.3
